Drawing on the supplement of paper PMC11172423, this text covers growth for 22 compounds.

In the assay the test system is Falciformispora senegalensis CBS197.79. Nature of the assay: growth relative to untreated control; higher = less inhibition, active = 20 or less. To be noted: 25 µM. The gist of the method:
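For each test, a hyphal fragment suspension of M. mycetomatis MM55 or F. senegalensis CBS197.79 was prepared in colourless RPMI 1640 with L-glutamine and MOPS at 68–72% transmission at 660 nm. Exposure to compound at 100 or 25 µM ran for 7 days at 37 °C in 96-well plates, followed by viability reading with MTS (2 h, 490 nm) or resazurin (600 nm). Growth corresponds to metabolic activity relative to the untreated growth control after correction of both with a blank of medium and dye.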
Take `Cc1cccnc1Nc1cn2cc(-c3ccnc(OC(C)C)n3)ccc2n1`: the growth was 101% (inactive). For `O=C(Nc1cccc(-c2n[nH]c3ccc(-c4n[nH]c(C5CCCN5)n4)cc23)c1)C1CC1` (configuration not stated) the value was 102% (inactive); for `CNCc1[cH-]ccc1CNc1ccnc2cc(Cl)ccc12.[Fe+2].c1cc[cH-]c1`, 10.2% (active). As for `OB(O)O`, the growth was 90.6% (inactive). Regarding `CC(C)(C)NCc1cc(Nc2ccnc3cc(Cl)ccc23)c2c(c1O)CCCC2`, the growth is 106% (inactive). With `O=c1[nH]ccc2nc(N[C@@H]3CCNC3)nc(Nc3ccc4c(c3)S(=O)(=O)CC4)c12`, the growth is 90.7% (inactive). To `CC(C)(C)NC(=O)[C@@H]1CN(Cc2cccnc2)CCN1C[C@@H](O)C[C@@H](Cc1ccccc1)C(=O)N[C@H]1c2ccccc2C[C@H]1O` belongs 105% (inactive); to `Cn1cc(CN2CCc3c(c(C(=O)NCc4nccs4)nn3Cc3ccccc3)C2)c2ccccc21`, 89.7% (inactive); to `CN(C)CCOc1ccc(/C(=C(/CCCl)c2ccccc2)c2ccccc2)cc1`, 0% (active).

For the compound `O=C1CN(C(=O)CCC2CCCC2)C(c2ccc(F)cc2)c2cc(Cl)ccc2N1` (configuration not stated), the growth was 71.2% (inactive). Regarding `Cc1nc2ccccn2c1C1(O)C(=O)Nc2c(Cl)cc(Cl)cc21` (configuration not stated), the growth was 101% (inactive). To `C[C@H](NC(=O)c1cc2cccc(F)c2[nH]1)c1ccccc1` belongs 100% (inactive); to `O=C1NCN(c2ccccc2)C12CCN(CCCC(c1ccc(F)cc1)c1ccc(F)cc1)CC2`, 3.66% (active). To `CN(C)CCN1CCCN(c2ccnc3ccsc23)CC1` belongs 90.2% (inactive); to `O=C(NC1(CO)CCOCC1)c1cc2ccc(C(F)(F)F)cc2[nH]1`, 89.7% (inactive); to `Cc1nn(-c2cccc(Cl)c2)c2c1C(C(=O)c1ccc3c(c1)OCO3)CC(=O)N2` (configuration not stated), 87.3% (inactive).

`c1cc(-c2n[nH]c3ccc(-c4n[nH]c(C5CCCN5)n4)cc23)ccc1CNC1CC1` (configuration not stated): the growth is 88.8% (inactive). Consider `C[C@]1(c2nc3c(C(N)=O)cccc3[nH]2)CCCN1`, for which the growth is 95.9% (inactive). Regarding `CNc1ccc2cc(NC(=O)c3ccc(C(F)(F)F)c(Cl)c3)ccc2n1`, the growth is 69.4% (inactive). With `CC(C)C[C@H](NC(=O)[C@@H](NC(=O)c1cccc(-c2ccccc2)n1)[C@@H](C)O)B(O)O`, the growth is 102% (inactive). With `CCC1=C(c2ccc(C)cc2)S(=O)(=O)N=C1N1CCC(C(=O)NCCN2CCCCC2C)CC1` (configuration not stated), the growth was 86.3% (inactive). For `CCc1nn2c(Nc3ccncc3)cc(C)nc2c1-c1ccccc1` the value was 88.3% (inactive).
